Compounds without any hit were thinned out: in the full panel of roughly 79,000, 15% have a hit. Calls of active or inactive are those of the source. Cut-off read from the data, not from the text of the source: active = growth inhibition above about 70%; inactive = the rest.
Test: NCI Yeast Anticancer Drug Screen. Data for the rad50 strain (AID 155);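 note: 0% = growth of vehicle-only cultures of the same strain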
Conditions: S. cerevisiae rad50 strain growth inhibition; at 5.0 µM (retest, dose inferred, filed as 0.5); hits give high values
How it was run: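 Yeast carrying a defined DNA repair defect were exposed to test compounds, and growth was compared with vehicle-treated controls to give percent inhibition.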

Row | SMILES | growth inhibition
1 | OC1C2COc3nc4ccccc4n3C(O2)C1O (stereo not given) | -153% (inactive)
2 | CN(C)CC1Cc2ccsc2C1=O (stereo not given) | 0% (inactive)
3 | CCCC(O)C[N+](=O)[O-] (stereo not given) | 6% (inactive)
4 | CC1=NC(C)=C(/C(C)=N/NC(=O)c2ccccc2O)C(C)/C1=C(/C)NNC(=O)c1ccccc1O (stereo not given) | 16% (inactive)
5 | O=[N+]([O-])c1cccc(S(=O)(=O)N/N=C/c2cc(I)cc([N+](=O)[O-])c2O)c1 | 5% (inactive)
6 | CNC(=O)OC(C)CN1c2ccccc2Sc2ccc(Cl)cc21 (stereo not given) | 12% (inactive)
7 | O=[N+]([O-])c1ccc(NSc2ccccc2)cc1 | -14% (inactive)
8 | CCOc1ccc2c(c1)nc1ccccc1[n+]2CC | 2% (inactive)
9 | O=C1C=CC(=O)c2c(O)c(N3CCN(CCO)CC3)c(Cl)c(O)c21 | 37% (inactive)
10 | O=C1CSC(c2cccc([N+](=O)[O-])c2)N1c1ccc(-c2ccc(-n3c(-c4ccccc4)nc4ccccc4c3=O)cc2)cc1 (stereo not given) | -12% (inactive)
11 | CCC(=O)c1ccc2ccc3ccccc3c2c1 | 6% (inactive)
12 | N#CSCc1c(Cl)cccc1Cl | 57% (inactive)
13 | O=[N+]([O-])/C(C(Cl)=C(Cl)Cl)=C(/Sc1ccccc1)N1CCOCC1 | 5% (inactive)
14 | COc1c2occc2c(OC)c2c(C)c(C(=O)OCCN3CCOCC3)oc12 | -1% (inactive)
15 | COc1cnn(-c2ccccc2)c(=O)c1SCc1ccc(Cl)c(Cl)c1 | -3% (inactive)
16 | COc1ccc(/C=C/c2c[n+]([O-])ccc2[N+](=O)[O-])cc1 | 14% (inactive)
17 | CS(=O)(=O)OCCCN(CCCOS(C)(=O)=O)c1ccc(C=Nc2ccc(-c3csc(COc4ccc(Br)cc4Br)n3)cc2)cc1 | 18% (inactive)
18 | O=C(Nc1ccccc1-c1nn(C(=S)Nc2ccccc2)c(=S)n(C(=S)Nc2ccccc2)c1=O)C(F)(F)F | 6% (inactive)
19 | Cc1ccc(N=C(N)NN=C(c2ccc(Cl)cc2)c2ccc(Cl)cc2)cc1 | 10% (inactive)
20 | Cc1cccc(C)c1N1C(=O)C(=O)C(c2nc3ccccc3s2)/C(=N/NC(=O)c2ccccc2O)C1=O (stereo not given) | 26% (inactive)

Row | SMILES | growth inhibition
21 | CN(C)CC1CC/C(=C\c2ccc(O)cc2)C1=O (stereo not given) | 11% (inactive)
22 | CCCCCC=C(c1cc(Br)cc(C(=O)O)c1O)c1cc(Br)cc(C(=O)O)c1O | 2% (inactive)
23 | CCS(CC)(CC)CC1CCCC2=CCC(P(=O)(c3ccccc3)c3ccccc3)CC21 (stereo not given) | 5% (inactive)
24 | Cc1c[n+](=O)c2ccccc2n1[O-] | -21% (inactive)
25 | O=C1CC(=S)NC(=S)N1 | -2% (inactive)
26 | CC1=NN(C(=O)c2ccc(Cl)cc2)C(=O)C1N=Nc1ccc(S(=O)(=O)Nc2ncccn2)cc1 (stereo not given) | 61% (inactive)
27 | COC(=O)c1cc(=O)n(-c2ccccc2OC)c(SC)n1 | 2% (inactive)
28 | CCCCN(CCCC)Cc1ccc(NC(C(=O)c2ccccc2)c2ccccc2)cc1 (stereo not given) | -5% (inactive)
29 | Cn1cc(/C=C/[N+](=O)[O-])c2ccc(OCc3ccccc3)cc21 | 2% (inactive)
30 | O=C(c1ccc([N+](=O)[O-])cc1)N1CCCSC1=S | 19% (inactive)
31 | CCCCCCCCC(=O)NCCN(CCN)C(=O)CCCCCCCC | -82% (inactive)
32 | Cc1nc2sc3c(c2c2nnnn12)CCCC3 | 2% (inactive)
33 | CCC(CC)(C(=O)Nc1ccc2c(c1)c(=O)c1ccccc1n2C)C(=O)Nc1ccc2c(c1)c(=O)c1ccccc1n2C | 7% (inactive)
34 | Cc1ccccc1N1CCN(c2c3c(nc4ccccc24)CCCCC3)CC1 | -4% (inactive)
35 | O=C(Nc1ccccc1)c1cc(Cl)ccc1O | -12% (inactive)
36 | CCCCCCCCCCCCCCCCCCOP(=O)([O-])OC1CC[N+](C)(C)CC1 | 93% (active)
37 | CN(C)c1ccc(C(O)(Cc2cccc(C#N)c2)c2ccc(N(C)C)cc2)cc1 | 2% (inactive)
38 | CC(=O)N1CCC(Cc2ccccc2)CC1 | -105% (inactive)
39 | O=[N+]([O-])c1ccc(-n2ncc3cccnc32)c([N+](=O)[O-])c1 | 1% (inactive)
40 | CC(C)OC(=O)c1ccc(NCC2=CC(=O)C=CC2=O)cc1Cl | 53% (inactive)
